Potency data for 27 molecules are collected here from PubChem BioAssay (NCATS).

Experiment [1] is described as follows: qHTS of pediatric cancer cell lines to identify multiple opportunities for drug repurposing: Primary screen for Rh30 cells (AID 1347107). Further: nearly all actives have a fitted effect of over 75% in size. The essentials:
(§1)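 Cells (500-1,000/well) in growth media were settled 5 h at 37 degrees C, then given compounds for 48 h. Viability was read as CellTiter-Glo luminescence. Primary runs used MIPE at 11 points (0.78 nM-46 µM) and NPC at 8 points (0.59 nM-46 µM); follow-ups used 11 points.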
For orientation: qHTS replaces the single test concentration by a dilution series.

Experiment [2] can be described thus: qHTS of pediatric cancer cell lines to identify multiple opportunities for drug repurposing: Primary screen for Rh41 cells (AID 1347108). Further: nearly all actives have a fitted effect of over 70% in size. Put shortly:
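Luminescence from CellTiter-Glo served as readout of metabolically active cells after 48 h compound exposure. Titrations: MIPE 11-point, from 0.78 nM; NPC 8-point, from 0.59 nM (final). Concentration-response curves came straight from the primary screen.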

Experiment [3] can be described thus: qHTS of pediatric cancer cell lines to identify multiple opportunities for drug repurposing: Primary screen for control Hh wild type fibroblast cells (AID 1347106). Further: nearly all actives have a fitted effect of over 55% in size. Put shortly: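 Viability after 48 h compound treatment at 37C, 500-1,000 cells/well, read as ATP luminescence with CellTiter-Glo. Primary screens used 11-point (MIPE, 0.78 nM-46 µM) or 8-point (NPC, 0.59 nM-46 µM) final concentrations; follow-up screens used 11-point dilutions.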

Experiment [4] is described as follows: qHTS of pediatric cancer cell lines to identify multiple opportunities for drug repurposing: Confirmatory screen for NB1643 cells (AID 1347109). Further: nearly all actives have a fitted effect of over 45% in size. The essentials:
as §1

The nature of experiment [5]: qHTS of pediatric cancer cell lines to identify multiple opportunities for drug repurposing: Confirmatory screen for A673 cells (AID 1347110).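 Further: cells exposed to compound for 48 h before the viability read; nearly all actives have a fitted effect of over 65% in size.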 Put shortly:
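Concentration-response curves came straight from titrations: 11 points (0.78 nM to 46 µM) for MIPE and several concentrations (0.59 nM to 46 µM) for NPC in primary, 11 points in follow-up. Readout: ATP luminescence at 48 h.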

Experiment [6] is described as follows: qHTS of pediatric cancer cell lines to identify multiple opportunities for drug repurposing: Confirmatory screen for LAN-5 cells (AID 1347113). Further: nearly all actives have a fitted effect of over 65% in size. The essentials: as §1
Experiment [7] in a line: qHTS of pediatric cancer cell lines to identify multiple opportunities for drug repurposing: Confirmatory screen for NB-EBc1 cells (AID 1347115).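 Further: cells exposed to compound for 48 h before the viability read; nearly all actives have a fitted effect of over 45% in size.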 The essentials: as §1
A short description of experiment [8]: qHTS of pediatric cancer cell lines to identify multiple opportunities for drug repurposing: Confirmatory screen for SJ-GBM2 cells (AID 1347116). Further: nearly all actives have a fitted effect of over 60% in size. The essentials: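 Viability measured as metabolically active cells via CellTiter-Glo luminescence following 48 hours of compound exposure, 11-point dilutions in confirmatory testing. 500-1,000 cells/well plated 5 hours before dosing; controls were DMSO and 2.3 µM bortezomib.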

The nature of experiment [9]: qHTS of pediatric cancer cell lines to identify multiple opportunities for drug repurposing: Confirmatory screen for SK-N-MC cells (AID 1347111).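 Further: cells exposed to compound for 48 h before the readout; nearly all actives have a fitted effect of over 70% in size.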 The essentials:
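Metabolically active cells were quantified by ATP-dependent luminescence (CellTiter-Glo, 15 min at room temperature) following 48 h treatment. Cells had been plated at 500-1,000 per well and settled for 5 h beforehand.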

Experiment [10] is described as follows: qHTS of pediatric cancer cell lines to identify multiple opportunities for drug repurposing: Confirmatory screen for BT-12 cells (AID 1347112). Further: nearly all actives have a fitted effect of over 55% in size. Put shortly:
as §1

Inconclusive results are not listed. Active and inactive are the calls of the source. The call rests on the fitted dose curve; in most records, active means well fitted curve in the direction sought with a large enough effect; inconclusive means small, poorly fitted or top-dose-only effect, or another doubt; inactive means no such curve, though single readings can be large; an effect the other way counts as inactive or inconclusive.
Potency means the concentration at half of the fitted maximal effect.

Take `CO[C@H]1C=CO[C@@]2(C)Oc3c(C)c(O)c4c(O)c(c(/C=N/N5CCN(C)CC5)c(O)c4c3C2=O)NC(=O)/C(C)=C\C=C[C@H](C)[C@H](O)[C@@H](C)[C@@H](O)[C@@H](C)[C@H](OC(C)=O)[C@@H]1C`: the Potency entry in [1] and in experiment [2] was “inactive” each time.

Turning to `CN1CCN(C2=Nc3ccccc3Sc3ccc(Cl)cc32)CC1`, the Potency entry in experiment [3], in experiment [1] and in experiment [2] was “inactive” each time.

Regarding `O=C(CCCN1CC=C(n2c(=O)[nH]c3ccccc32)CC1)c1ccc(F)cc1`, the Potency entry in experiment [4], in experiment [5], in experiment [6], in experiment [7] and in [8] was “inactive” each time.

Turning to `CC(CNC1CCCCC1)OC(=O)c1ccccc1` (stereo not drawn), the Potency entry in experiment [3], in experiment [1] and in experiment [2] was “inactive” each time.

Take `CCCCCCCCCCCCCC[N+](C)(C)Cc1ccccc1`: the Potency in experiment [2] was 18.8 µM (active).

As to `CN(C)CCOC(=O)C(c1ccccc1)C1(O)CCCC1` (stereo not drawn), the Potency entry in experiment [3], in experiment [1] and in experiment [2] was “inactive” throughout.

Consider `O=[N+]([O-])c1ccc(/C=N\O)o1`, for which the Potency entry in [3], in experiment [1], in experiment [2], in experiment [4], in experiment [5] and in experiment [10] was “inactive” in each case. Moreover, the Potency result in experiment [6] is “inactive”. Also, the Potency is 5.85 µM (active) in experiment [9] and 0.928 µM (active) in [8].

For `CCCCCCCCCCC[C@@H](C[C@@H]1OC(=O)[C@H]1CCCCCC)OC(=O)[C@H](CC(C)C)NC=O`, the Potency result in experiment [3], in experiment [1], in experiment [2], in experiment [4], in [5] and in [10] was “inactive” in each case. The Potency entry in experiment [6], in [7] and in experiment [8] was “inactive” each time.

In the case of `Nc1nc(-c2ccccc2)c(Br)c(=O)[nH]1`, the Potency result in experiment [3], in experiment [1] and in experiment [2] was “inactive” each time.

As to `CN1CCN(c2cc3c(cc2F)c(=O)c(C(=O)O)cn3-c2ccc(F)cc2)CC1`, the Potency result in [3], in [1] and in [2] was “inactive” throughout.

For the molecule `CCN(CC)CCOc1ccc2c(c1)C(=O)c1cc(OCCN(CC)CC)ccc1-2`, the Potency entry in experiment [3] and in [1] was “inactive” in each case. Further, the Potency in [4] was 18.5 µM (active); in [9], 7.37 µM (active); in experiment [6], 11.7 µM (active).

For `CCCCCCCCOc1ccc(C(=O)c2ccccc2)c(O)c1`, the Potency entry in experiment [3], in [1] and in [2] was “inactive” in each case.

For the molecule `NC(N)=NN=C(/C=C/c1ccc([N+](=O)[O-])o1)/C=C/c1ccc([N+](=O)[O-])o1`, the Potency was 21.1 µM (active) in experiment [3]; 3.35 µM (active) in [1]; 1.19 µM (active) in [2]; 1.17 µM (active) in experiment [4]; 2.61 µM (active) in [5]; 9.27 µM (active) in [10]. Also, the Potency in [6] is 1.17 µM (active); in [8] it was 2.93 µM (active).

Take `O=C(Oc1cccc2cccnc12)c1ccccc1`: the Potency result in experiment [3] and in experiment [8] was “inactive” throughout. In addition, the Potency in experiment [10] and in [6] was 9.27 µM (active) each time.

For the molecule `CCCCC(CC)COC(=O)/C=C/c1ccc(OC)cc1` (stereo not drawn), the Potency result in [3], in experiment [1] and in experiment [2] was “inactive” in each case.

`C[C@H]1O[C@@H](O[C@H]2CC[C@@]3(C)[C@H](CC[C@@H]4[C@@H]3C[C@@H](O)[C@]3(C)[C@@H](C5=CC(=O)OC5)CC[C@]43O)C2)C[C@H](O)[C@@H]1O[C@H]1C[C@H](O)[C@H](O[C@H]2C[C@H](O)[C@H](O[C@@H]3O[C@H](CO)[C@@H](O)[C@H](O)[C@H]3O)[C@@H](C)O2)[C@@H](C)O1`: the Potency in experiment [3] is 0.075 µM (active); in [4] it was 0.414 µM (active); in experiment [5] it was 0.737 µM (active); in experiment [9], 0.414 µM (active); in [10], 0.293 µM (active); in [6], 0.414 µM (active). In addition, the Potency in experiment [7] was 0.369 µM (active); in experiment [8] it was 0.465 µM (active). Besides, in experiment [1], the Potency entry was “inactive”.

For the molecule `CCC1NC(=O)c2cc(S(N)(=O)=O)c(Cl)cc2N1` (stereo not drawn), the Potency entry in experiment [3], in experiment [1] and in experiment [2] was “inactive” each time.

On to `CCNC(=O)NCc1cccc(Cl)c1`, for which the Potency result in experiment [3], in experiment [1] and in [2] was “inactive” each time.

As for `CCNC(=O)/C=C/c1cccc(Br)c1`, the Potency result in experiment [3], in [1] and in experiment [2] was “inactive” each time.

For `CC1CCc2c(N3CCC(O)CC3)c(F)cc3c(=O)c(C(=O)O)cn1c23` (stereo not drawn), the Potency entry in experiment [3], in experiment [1], in experiment [2], in experiment [6] and in experiment [7] was “inactive” throughout.

With `NCCNc1cccc2ccccc12`, the Potency result in experiment [3], in experiment [1] and in experiment [2] was “inactive” each time.

For the molecule `COc1cc(C(=S)N2CCOCC2)ccc1O`, the Potency result in [3], in experiment [1] and in [2] was “inactive” each time.

Regarding `OC(C#CCN1CCCC1)(c1ccccc1)c1ccccc1`, the Potency result in experiment [3], in experiment [1] and in experiment [2] was “inactive” each time.

`CCCCN1C[C@H](O)[C@@H](O)[C@H](O)[C@H]1CO`: the Potency entry in [3], in experiment [1] and in experiment [2] was “inactive” throughout.

For `CCOCCn1c(N2CCCN(C)CC2)nc2ccccc21`, the Potency entry in [3], in experiment [1] and in [2] was “inactive” throughout.

With `O=C(O)CCNC(=O)c1ccccc1`, the Potency result in [3], in experiment [1] and in [2] was “inactive” each time.

For `C=C[C@H]1CN2CC[C@H]1C[C@H]2[C@H](O)c1ccnc2ccc(OC)cc12`, the Potency result in experiment [3], in [1] and in experiment [2] was “inactive” each time.
